From PubChem BioAssay AID463173 (ICCB-Longwood Screening Facility, Harvard Medical School, 2010) come the findings set out here.

Out of some 52,000 compounds screened, about 4,300 (8.3%) were called active. What follows is part of a selection rich in actives, with near analogues and random picks from the rest. A number with no mark means an inactive call. Rule as the data show it: active = survival mostly below about 52% (no sharp cut-off); inactive = mostly above about 56%.

For the experiment, the system named is DeltatarO mutant. As to the kind of experiment: growth inhibition of S. aureus wild type versus tarO mutant, primary screen, teichoic acid synthesis inhibitors, RN4220, OD600 (AID 463173). As to conditions: OD600, 18 h, active compounds read low, screened at 18.75 µg/mL (by protocol).
With `CC(=O)c1cccc(NC(=O)Cn2cnc3c2c(=O)n(C)c(=O)n3C)c1`, the survival was 44% (active).

For the compound `CCn1nc(CCC(=O)O)c2ccccc2c1=O`, the survival was 80%. The result for `O=S1(=O)c2ccccc2N(Cc2cccc(Cl)c2)c2ccccc21` reads 0% (active); that for `Cn1nc(-c2ccc(OCC(=O)Nc3ccccc3)cc2)c2ccccc2c1=O`, 47%. On to `CC1CCC(NC(=O)c2ccc3c(c2)N(Cc2cccc(Cl)c2)C(=O)c2ccccc2S3(=O)=O)CC1` (configuration not stated), for which the survival is 74%. Consider `CC1CCN(c2ccc(-c3cccc(NS(=O)(=O)c4ccc(Cl)s4)c3)nn2)CC1`, for which the survival is 72%.

For the compound `CC(=O)c1cc2c(cc1N/C(=N/S(=O)(=O)c1ccc(C)cc1)c1ccc(F)cc1)OCO2`, the survival was 83%. Turning to `COc1ccc(C(=O)N2CC(=O)Nc3ccc(C)cc3C2c2ccccc2)cc1OC` (configuration not stated), the survival was 61%. Regarding `COc1ccc(-c2cn3c(c2C)-c2ccc(C)n2CC3)cc1`, the survival was 91%. On to `CCC(Sc1nnc(-c2ccc(OC)cc2)c(-c2ccc(OC)cc2)n1)C(=O)Nc1cccc(OC)c1` (configuration not stated), for which the survival was 94%.

Consider `CC(C)c1noc(-c2ccccc2OCC(=O)Nc2ccccc2[N+](=O)[O-])n1`, for which the survival was 44% (active). As for `Cc1cccc(NC(=O)CCn2cnnn2)c1`, the figure is 79%; as for `Fc1ccc(CNc2nc(-c3ccccc3)cc(C(F)(F)F)n2)cc1`, 4% (active). As for `COc1ccc(NC(=O)CCCSc2nc(-c3ccco3)cc(C(F)(F)F)n2)cc1`, the figure is 55%; as for `CC(C)c1ccc(CN(Cc2ccco2)c2cnc(S(C)(=O)=O)nc2C(=O)Nc2ccccc2)cc1`, 44% (active); as for `CCC(Sc1nccn1C)C(=O)Nc1cc(C)on1` (configuration not stated), 90%. As for `COc1ccc(N2CCN(c3ccc(-c4nc(-c5cccc(C)c5)no4)cc3[N+](=O)[O-])CC2)cc1`, the figure is 75%. On to `CCCCOc1ccccc1CC1C(=O)Nc2ccc(Br)cc21` (configuration not stated), for which the survival is 14% (active). The result for `COc1cc(-c2cc3n(C)c(C)c(CCC(=O)NC4CCC(C)CC4)c(=O)n3n2)cc(OC)c1OC` (configuration not stated) reads 101%. As for `COc1cccc(Nc2nnc(-c3cc4ccc(O)cc4oc3=O)s2)c1`, the figure is 85%; as for `Cc1ccc2onc(CNC(=O)Nc3ccccc3C#N)c2c1`, 76%. With `COc1ccc(Nc2nc3ccccc3nc2NS(=O)(=O)c2ccc(Cl)cc2)cc1OC`, the survival was 29% (active). As to `Cc1ccc(CN2C(=O)c3ccccc3Sc3ccc(C(=O)NCCCN4CCOCC4)cc32)cc1`, the survival was 126%.

In the case of `Cc1ccc(C(=O)Nc2ccc(S(=O)(=O)N3CCC(c4nc5ccccc5s4)CC3)cc2)cc1`, the survival was 61%. As for `CCOC(=O)CCn1nc(C)c2c(C)n(-c3ccccc3)nc2c1=O`, the survival is 87%. The result for `CN(C)c1ccc(CNC(=O)c2ccc3nc(CCc4ccccc4)oc3c2)cc1` reads 93%; that for `CCOc1ccc(NC(=O)N(C)CCc2c(C)nn(C)c2C)cc1`, 74%; that for `COc1ccc(N(C)C(=O)c2cc3c(s2)-c2ccccc2OC3)cc1`, -2% (active).

`CCOC(=O)C1=C(CN2CCN(c3cccc(OC)c3)CC2)NC(=O)NC1c1ccc(OC)cc1` (configuration not stated): the survival is 88%.

For `CCOc1ccccc1NC(=O)c1ccc2c(Cl)c3c(nc2c1)CCC3`, the survival was 82%. For `CCc1ccccc1NC(=O)Cn1ccn(-c2cc(C)cc(C)c2)c(=O)c1=O`, the survival is 67%. As for `Cc1ccc(C)c2nc(SCC(=O)OC(C)C)c(C#N)cc12`, the figure is 92%; as for `Cc1ccccc1CCNC(=O)C1CCN(c2nc3ccccc3nc2C(F)(F)F)CC1`, 72%. In the case of `CC1=C(C(=O)Nc2cccc(C(F)(F)F)c2)C2(CCN(C(C)C)CC2)OC1=O`, the survival is 84%. With `COc1ccccc1OCCCn1c(C2CC(=O)N(c3ccc(F)cc3)C2)nc2ccccc21` (configuration not stated), the survival is 76%. The result for `Fc1ccccc1C(NCCc1ccc(Cl)cc1)c1nnc(-c2ccccc2)o1` (configuration not stated) reads -9% (active); that for `CC(C)NC(=O)c1cc2c(Cl)nc3ccccc3c2s1`, 56%. As for `CCSc1ncc(Cl)c(C(=O)N(Cc2ccc(C(C)(C)C)cc2)C2CCS(=O)(=O)C2)n1` (configuration not stated), the figure is 42% (active); as for `Cc1cc(NC(=O)CC(C)C)no1`, 69%; as for `COc1ccccc1CNC(=O)C1CCN(c2nc3ccc(C)cc3[nH]2)CC1`, 100%. The result for `Cc1cccc(NC(=O)CSc2ncc(-c3ccc(Br)cc3)[nH]2)c1` reads 110%; that for `CCOC(=O)c1ccc2oc(=O)n(Cc3ccccc3)c2c1`, 83%.

Consider `O=C(NCc1ccc(F)cc1Cl)c1ccc(CSCc2ccccc2Cl)o1`, for which the survival was 54%. Consider `CCN(CC)c1cc(C)c2cc(NC(=O)/C=C/c3ccccc3OC(C)C)ccc2n1`, for which the survival was 71%. The result for `Cc1cccc(C(=O)Nc2sc3c(c2C(=O)N2CCCCC2)CCC(C)C3)c1` (configuration not stated) reads -6% (active); that for `Cc1ccc(OCC(=O)NCC(=O)OCc2cc(=O)n3nc(C)sc3n2)cc1`, 90%; that for `COc1ccc2c(c1)Cc1sc(NC(=O)c3cccc(F)c3)nc1-2`, 67%. The result for `CCCn1c2ccccc2c2cnn(CC(=O)NCCCN3CCCCC3)c(=O)c21` reads 94%. The result for `Cc1ccc(CNC(=O)c2c(-c3ccccc3F)noc2C)o1` reads 89%; that for `COc1ccc(-c2noc(N3CCN(c4ccc(Cl)cc4)CC3)n2)cc1OC`, 80%; that for `CCOc1ccc(NC(=O)C(C)n2c(=O)cc(C)c3c(C)nn(-c4ccccc4)c32)cc1` (configuration not stated), 83%. Turning to `Cc1ccccc1CN1C(=O)c2ccccc2S(=O)(=O)c2ccc(C(=O)OCC3CCCO3)cc21` (configuration not stated), the survival is 71%.

In the case of `CCc1ccc(S(=O)(=O)c2cn(Cc3ccccc3F)c3cc(OC)c(OC)cc3c2=O)cc1`, the survival was 70%. The result for `CC(C)n1c(=O)c2oc3ccccc3c2n(Cc2ccccc2F)c1=O` reads 50%. As for `CCOc1ccc(NC(=O)CSC2=Nc3ccccc3C3=NC(CC(=O)NCc4ccco4)C(=O)N23)cc1` (configuration not stated), the figure is 69%. Consider `O=C(CCNS(=O)(=O)c1ccc2c(c1)CCCC(=O)N2)NCc1ccccc1Cl`, for which the survival was 87%. The result for `Cc1ccc(Cl)cc1-n1c(=O)c2sc3ccccc3c2n(CC(=O)NC2CCCCC2)c1=O` reads 77%. Regarding `O=C(Cn1ccc2cc(S(=O)(=O)N3CCCCCC3)ccc21)NCc1ccccc1Cl`, the survival was 77%. Turning to `COc1ccc(-c2nc(CS(=O)(=O)CC(=O)NCCc3ccc(C)cc3)c(C)o2)cc1`, the survival was 85%. As for `CCOc1ccc(S(=O)(=O)NCCc2sc3nc(-c4ccc(F)cc4)nn3c2C)cc1`, the figure is 67%; as for `CCc1nccn1S(=O)(=O)c1cc(Br)ccc1Br`, 43% (active); as for `COc1ccc(NC(=O)CSc2nc3ccccc3nc2N2CCCCC2)cc1`, 18% (active).
